Experimental data as given in PubChem BioAssay (NCATS).
“And” between values parts separate entries of the source, which are not always exact repeats. Equal values may be shown once. Inconclusive results are not listed. The source made the active and inactive calls. Calls follow the shape of the dose curve; as a rule, active = well fitted inhibition curve with a large enough effect; inconclusive = small, poorly fitted or top-dose-only effect; inactive = flat fitted curve, though single readings scatter. Where a SMILES comes first, the peptide text is derived from it.

What was measured:
CRL-7250 = normal cell line; assay: Cytotoxic Profiling of Annotated Libraries Using Quantitative High-Throughput Screening (AID 1296008); settings: Five cell lines viability, CellTiter-Glo ATP luminescence, 48-72 h; max response: hits give low values; also: potency is read from the fitted curve at half-maximal effect; as to max response: % is scaled to controls: 0 for no effect and ±100 for the full control effect
Outline: (§1)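 Cells exposed to compounds for 48 or 72 hr at 37 degrees Celsius. Viability read as ATP-coupled luminescence with CellTiter-Glo after 10 min at room temperature.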

HEK293 = assay: as above; settings: Five cell lines viability, CellTiter-Glo ATP luminescence, 48-72 h; max response: hits give low values
Outline: as §1

HaCat [1] = assay: as above; settings: Five cell lines viability, CellTiter-Glo ATP luminescence, 48-72 h; max response: hits give low values
Outline: as §1

NIH3T3 = assay: as above; settings: Five cell lines viability, CellTiter-Glo ATP luminescence, 48-72 h; max response: hits give low values
Outline: as §1

KB-3-1 = assay: as above; settings: Five cell lines viability, CellTiter-Glo ATP luminescence, 48-72 h; max response: hits give low values
Outline: as §1

HEK293T = assay: qHTS assay to identify novel small-molecules to repurpose for Merkel cell carcinoma treatment (AID 1296009); settings: MCC and control cell lines, CellTiter-Glo viability, 72 h; series mostly up to 44.8 µM
Outline: (§2)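 Dose-response viability screen; 72 hr exposure at 37 degree celsius; CellTiter-Glo added, 10 min room temperature, luminescence read; RLUs scaled between no-cell and DMSO wells.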

HACAT [2] = assay: as above; settings: MCC and control cell lines, CellTiter-Glo viability, 72 h; at 44.8 µM (top of the series) unless noted
Outline: as §2
Also: nearly all actives have a fitted effect of over 60% in size.

O=C(NC[C@H](O)CN1CCc2ccccc2C1)c1cc(NC2COC2)ncn1
inactive: max response (CRL-7250) -6.51% and -13.6% | max response (HEK293) -6.86% | max response (HaCat [1]) -0.448% | max response (NIH3T3) -2.53% | outcome (NIH3T3)

CC(C)=CCCC1(C)Oc2cc3c(c4c2C2C(O4)C(C)(O)CCC21)CN(C(CCC(=O)O)C(=O)O)C3=O (configuration not stated)
inactive: outcome (CRL-7250) | outcome (HEK293) | max response (HaCat [1]) -6.38% | outcome (KB-3-1) | outcome (NIH3T3) | Potency (HEK293T)

CC1NC(=O)CNC(=O)C(C(C)C)NC(=O)C2CCCN2C(=O)C(C(C)C)NC(=O)C(Cc2c[nH]c3ccccc23)NC1=O (configuration not stated) (cyclo(GAWVPV); configuration not given here)
inactive: outcome (CRL-7250) | outcome (HEK293) | outcome (HaCat [1]) | outcome (NIH3T3) | outcome (HACAT [2]) inactive [at 17.4 µM] | Potency (HEK293T)

C[C@@H]1O[C@@H](OC[C@H]2O[C@@H](OCCc3ccccc3)[C@H](O)[C@@H](O)[C@@H]2O)[C@H](O)[C@H](O)[C@H]1O
inactive: max response (CRL-7250) -0.537% | outcome (HEK293) | outcome (HaCat [1]) | max response (NIH3T3) 4.11% | outcome (HACAT [2]) inactive [at 17.4 µM] | Potency (HEK293T)

CC(O)(CC(=O)O)CC(=O)O[C@@H]1[C@@H](O)[C@H](OCCc2ccccc2)O[C@H](CO)[C@H]1O (some centres not stated)
inactive: max response (CRL-7250) -0.691% | outcome (HEK293) | max response (HaCat [1]) -14.4% | max response (KB-3-1) 7.92% | max response (NIH3T3) 1.93% | Potency (HEK293T)

O=C(c1ccccn1)c1cnn2c(-c3ccncc3)ccnc12
inactive: max response (CRL-7250) 3% | outcome (HEK293) | outcome (HaCat [1]) | max response (NIH3T3) 1.02% | outcome (HACAT [2]) | Potency (HEK293T)

O=C(NN1CCCCC1)c1nn(-c2ccc(Cl)cc2Cl)c(-c2ccc(C#Cc3ccc(C(F)(F)F)cc3)s2)c1CNS(=O)(=O)N1CCCC1
inactive: max response (CRL-7250) -7.83% | outcome (HEK293) | outcome (HaCat [1]) | outcome (NIH3T3) | outcome (HACAT [2]) | Potency (HEK293T)

OC[C@H]1O[C@@H](Oc2ccc(O)c3cccc(O)c23)[C@H](O)[C@@H](O)[C@@H]1O
inactive: outcome (CRL-7250) | outcome (HEK293) | max response (HaCat [1]) -1.01% | max response (KB-3-1) 3.57% | outcome (NIH3T3) | Potency (HEK293T)

COC1=CC(=O)O[C@@H](CCc2ccccc2)[C@@H]1O
inactive: max response (CRL-7250) -14.6% | outcome (HEK293) | max response (HaCat [1]) -13% | max response (NIH3T3) 3.13% | Potency (HEK293T)

Cc1ccc(C(=O)Nc2ccc(Oc3cc4cnn(C)c4cc3-c3cn[nH]c3)c(F)c2)c(=O)n1-c1ccc(F)cc1
active: Potency (CRL-7250) 4.67 µM | Potency (HEK293) 5.8 µM and 3.31 µM | Potency (HaCat [1]) 16.6 µM | Potency (NIH3T3) 4.11 µM

CN(C)CCCN1c2ccccc2C(C)(C)c2ccccc21
inactive: max response (KB-3-1) -18.4%

CCCC(=O)Nc1ncnc2c1ncn2[C@@H]1O[C@@H]2COP(=O)(O)O[C@H]2[C@H]1OC(=O)CCC
inactive: max response (KB-3-1) -5.3%

CC(=O)O[C@H]1[C@H](Oc2ccccc2COC(=O)C2(O)C=CCCC2=O)O[C@H](CO)[C@@H](O)[C@@H]1O (some centres not stated)
inactive: max response (CRL-7250) 3.12% | outcome (HEK293) | max response (HaCat [1]) 3.69% | max response (NIH3T3) 0.519% | Potency (HEK293T)

CON(C)C(=O)N1N=C(c2cc(F)ccc2F)S[C@@]1(CCCN)c1ccccc1
active: Potency (HEK293) 4.6 nM | Potency (KB-3-1) 0.0082 µM
inactive: max response (CRL-7250) -53.9% and -40.4% | max response (NIH3T3) -29.1%

O=C1C(=O)c2ncccc2-c2cccnc21
active: Potency (KB-3-1) 4.61 µM

Nc1c(N=Nc2ccc(-c3ccc(N=Nc4cc(S(=O)(=O)O)c5ccccc5c4N)cc3)cc2)cc(S(=O)(=O)O)c2ccccc12
inactive: max response (KB-3-1) -9%

NCc1ccccc1CC(=O)N[C@@H]1C(=O)N2C(C(=O)O)=C(CSc3nnnn3CC(=O)O)CS[C@H]12
inactive: max response (KB-3-1) -8.7%

CC[C@H]1OC(=O)C[C@@H](O)[C@H](C)[C@@H](O[C@@H]2O[C@H](C)[C@@H](O)[C@H](N(C)C)[C@H]2O)[C@@H](CCN2C[C@H](C)C[C@H](C)C2)C[C@@H](C)C(=O)/C=C/C(C)=C/[C@@H]1CO[C@@H]1O[C@H](C)[C@@H](O)[C@@H](OC)[C@H]1OC
inactive: max response (CRL-7250) 1.46% | outcome (HaCat [1]) | max response (KB-3-1) 2.68% and 4.42% | outcome (NIH3T3) | outcome (HACAT [2])

CCC(=O)O[C@]1(C(=O)CCl)[C@@H](C)C[C@H]2[C@@H]3C[C@H](F)C4=CC(=O)C=C[C@]4(C)[C@@]3(F)[C@@H](O)C[C@@]21C
inactive: max response (CRL-7250) -3.75% | max response (HaCat [1]) -1.16% | max response (NIH3T3) 1.57%

CC1(C)O[C@@H]2C[C@H]3[C@@H]4CCC5=CC(=O)C=C[C@]5(C)[C@H]4[C@@H](O)C[C@]3(C)[C@]2(C(=O)CO)O1
inactive: max response (KB-3-1) -0.986%

CC1(C)C(C=C(Cl)Cl)C1C(=O)OCc1cccc(Oc2ccccc2)c1 (configuration not stated)
inactive: max response (KB-3-1) -12.6%

O=C(O)c1n[nH]c2c1C[C@H]1C[C@@H]21
inactive: max response (CRL-7250) -0.338% | outcome (HEK293) | max response (HaCat [1]) 2.24% | max response (NIH3T3) -3.9% | Potency (HEK293T)

CCCCC(=O)O[C@]1(C(=O)CO)[C@H](C)C[C@H]2[C@@H]3CCC4=CC(=O)C=C[C@]4(C)[C@@]3(F)[C@@H](O)C[C@@]21C
inactive: max response (KB-3-1) 32.2%

COc1cc2c(Nc3ccc(Cl)c(Cl)c3F)ncnc2cc1OCC1C[C@@H]2CN(C)C[C@@H]2C1 (some centres not stated)
active: Potency (HEK293) 16.4 µM and 13.2 µM | Potency (HaCat [1]) 231 nM and 11.7 nM | Potency (KB-3-1) 18.4 µM | Potency (NIH3T3) 1.3 µM and 8.31 µM

C=C(C)[C@@H]1CC[C@](C)(O)[C@@H](OC(=O)c2ccccc2)C1
inactive: outcome (CRL-7250) | outcome (HEK293) | max response (HaCat [1]) -0.346% | outcome (NIH3T3) | Potency (HEK293T)

C=C1CCC2[C@@](C)(C=O)CCC[C@]2(C)[C@H]1CC/C(C)=C/CO (some centres not stated)
inactive: outcome (CRL-7250) | outcome (HEK293) | max response (HaCat [1]) 3.6% | max response (NIH3T3) 1.05% | Potency (HEK293T)

COc1ccc(C[C@@H](C)NC[C@H](O)c2ccc(O)c(NC=O)c2)cc1
inactive: max response (KB-3-1) 2.59%

C[C@@H]1C[C@H]2[C@@H]3CCC4=CC(=O)C=C[C@]4(C)[C@@]3(F)[C@@H](O)C[C@]2(C)[C@@]1(O)C(=O)COP(=O)(O)O
inactive: max response (CRL-7250) -4.68% | max response (HEK293) 4.74% | max response (KB-3-1) 13.8% | outcome (KB-3-1)

OC[C@H]1O[C@@H](n2cnc3c2NC=NC[C@H]3O)C[C@@H]1O
inactive: max response (CRL-7250) 4.05% | outcome (HEK293) | max response (KB-3-1) -3.14% and 0.256% | max response (NIH3T3) -9.01% | Potency (HEK293T)

CC(=O)O[C@]1(C(C)=O)CC[C@H]2[C@@H]3CCC4=CC(=O)CC[C@]4(C)[C@@]3(F)[C@@H](O)C[C@@]21C
inactive: max response (KB-3-1) 28.7%

CCCCC/C=C\C/C=C\CCCCCCCC(=O)O
inactive: max response (KB-3-1) -13.1%
